Assay outcomes: PubChem, National Center for Advancing Translational Sciences (NCATS)
A selection: hits, their analogues and other compounds. The true share with any hit is near 2%.
JMJD2E inh: blocks human JMJD2E demethylase activity; B2RXH2; JMJD2E catalytic domain, FDH-coupled NADH fluorescence (FDH is formaldehyde dehydrogenase); Potency, µM (series often up to 57.1 µM), actives largely listed as inhibitors; 1.6% of 230,000 active; active = well fitted inhibition curve with a large enough effect, not every such curve was filed as active; inconclusive = small, poorly fitted or top-dose-only effect, or another doubt; inactive = no such curve, though single readings can be large or run the other way; also: nearly all actives have a fitted effect of over 50% in size
CtBP-E1A inh: blocks the CtBP interaction with E1A; AlphaScreen GST-E1A/His-CtBP binding, 1536-well; active compounds read low; activity change, % (test concentration not listed); 0.49% of 340,000 active; AID 651724
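AlphaScreen with 125 nM GST-E1A and 125 nM His-CtBP (5X stocks) in Tris pH 8.0, 300 mM NaCl, BSA, Tween 20, TCEP. Compounds preincubated 2 h at 37 deg C, then glutathione donor/nickel acceptor beads added for 1 h at 37 deg C in dark.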
Six1-Eya2 blk: Six1/Eya2 interaction inhibition. AlphaScreen GST-Six1/His-Eya2 binding, biochemical; active compounds read low. Q15475+O00167. 0.56% of 360,000 active. activity change, % (concentration not given with the values)
Target sequence (O00167 whole entry, looked up): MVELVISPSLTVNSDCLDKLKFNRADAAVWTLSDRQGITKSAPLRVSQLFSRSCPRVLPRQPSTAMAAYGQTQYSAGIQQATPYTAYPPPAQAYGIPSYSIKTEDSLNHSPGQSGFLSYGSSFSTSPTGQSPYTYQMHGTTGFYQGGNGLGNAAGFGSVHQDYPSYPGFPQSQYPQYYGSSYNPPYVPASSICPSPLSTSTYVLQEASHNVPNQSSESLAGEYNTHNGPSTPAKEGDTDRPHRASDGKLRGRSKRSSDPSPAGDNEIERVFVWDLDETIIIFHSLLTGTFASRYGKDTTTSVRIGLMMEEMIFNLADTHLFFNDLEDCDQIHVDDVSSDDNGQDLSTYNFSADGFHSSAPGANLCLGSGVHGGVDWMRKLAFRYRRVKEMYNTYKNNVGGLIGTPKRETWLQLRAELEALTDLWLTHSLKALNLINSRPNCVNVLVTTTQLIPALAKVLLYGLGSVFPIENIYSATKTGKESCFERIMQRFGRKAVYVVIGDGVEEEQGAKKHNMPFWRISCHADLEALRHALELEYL
Target sequence (Q15475 whole entry, looked up): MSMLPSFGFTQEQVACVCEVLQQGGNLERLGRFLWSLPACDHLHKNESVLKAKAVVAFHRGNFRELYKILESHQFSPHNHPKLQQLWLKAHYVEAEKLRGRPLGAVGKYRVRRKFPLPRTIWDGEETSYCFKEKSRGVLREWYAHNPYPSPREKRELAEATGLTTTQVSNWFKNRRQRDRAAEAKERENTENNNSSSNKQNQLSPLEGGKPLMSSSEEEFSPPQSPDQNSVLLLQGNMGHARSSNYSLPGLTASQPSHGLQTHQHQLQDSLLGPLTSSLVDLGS
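Homogeneous AlphaScreen proximity assay pairing GST-Six1 with His-tagged Eya2 (added as 5X mix: 250 nM and 500 nM) in 50 mM Tris pH 8.0, 300 mM NaCl, 1 mM TCEP. Glutathione donor and nickel acceptor beads; 1 h, 37 °C, dark.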
hERG WT inh: KCNH2 (human, wildtype) channel inhibition; U2OS, BacMam KCNH2, thallium flux FluxOr; active compounds read low; activity change, % at 1.84 µM; 0.37% of 340,000 active; AID 720551;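 active = maximum activity change below -70%; inconclusive = maximum activity change between -70% and -50%; inactive = maximum activity change above -50%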
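U2OS cells were transduced with wild-type KCNH2 virus (2.03 x 10^8 / mL) for 4 h at room temperature, then cultured overnight at 37 C. Thallium flux was read with FluxOr dye. Rate constants were normalized to DMSO controls.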
KCNH2 3.1 inh: KCNH2 3.1 (human) potassium channel inhibition; U2OS KCNH2 3.1, thallium flux FluxOr; active compounds read low; activity change, % (tested at about 1.8 µM); 0.95% of 340,000 active;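 active = maximum activity change below -70%; inconclusive = maximum activity change from -70% to -50%; inactive = maximum activity change above -50%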;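 also: thallium influx rate constant from kinetic fluorescence after stimulation buffer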
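Virally transduced U2OS (3.1 isoform, 4 h infection in dark at RT) → overnight 37 C → FluxOr + Red40 in HBSS/HEPES, 45 min → stimulation buffer, 2 min kinetic read → rate constant vs DMSO controls.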
Of the large screens only hits and unclear results are named; the others gave an inactive call; ! = not active in a repeat. Rule as the data show it, unless noted: active = activity change below about -65%; inconclusive = mostly about -30% to -63%; inactive = weaker than that.

Cc1cc(C)cc(NC(=O)Nc2ccc(-n3ccc(C(F)(F)F)n3)cc2)c1	none
CCOC(=O)N1CCC(N2CCCC(C(=O)c3cccc(OC(C)C)c3)C2)CC1 (stereo unspecified)	JMJD2E inh inconclusive, KCNH2 3.1 inh -80.2
Oc1ccc2ccccc2c1/C=N/Nc1nnc(-c2ncc[nH]2)c2ccccc12	CtBP-E1A inh -73, Six1-Eya2 blk -67
O=C1c2ccccc2NC(c2cccs2)N1NS(=O)(=O)c1ccccc1 (stereo unspecified)	JMJD2E inh inconclusive
COCCOC(=O)C1=C(C)NC(=S)NC1c1cccs1 (stereo unspecified)	KCNH2 3.1 inh -76.3
CC(C)(C)C(=O)OCc1nc(-c2ccc(C(F)(F)F)cc2)cs1	KCNH2 3.1 inh -93
CCOc1ccc(-n2nc3c(SCCN4CCCC4)nnc(C)c3c2C)cc1	JMJD2E inh inconclusive
COc1ccc(/C(C)=N/Nc2ccc(F)cc2F)c(O)c1	JMJD2E inh inconclusive, CtBP-E1A inh -73
Cc1ccc(-n2cc(CN3CCC(CO)(Cc4cccc(C(F)(F)F)c4)CC3)cn2)cc1	hERG WT inh -84.2, KCNH2 3.1 inh -98.7
Cc1cc(C)cc(C(=O)Nc2ccc(N3CCCC3)cc2)c1	none
O=C(N/N=C/c1cc(Cl)cc([N+](=O)[O-])c1O)c1cccc(S(=O)(=O)N2CCOCC2)c1	CtBP-E1A inh -87, Six1-Eya2 blk -91 (no result: JMJD2E inh)
COc1ccc(CCNC(=O)CCCCCNc2nc(=S)[nH]c3ccccc23)cc1OC	Six1-Eya2 blk inconclusive
COc1ccc(-c2nnc(SCC(=O)NC(=O)NCc3ccccc3)o2)cc1	KCNH2 3.1 inh -117.8
CCOC(=O)C(=O)NCC(c1cccs1)S(=O)(=O)c1ccc(C)cc1 (stereo unspecified)	none (no result: JMJD2E inh)
Cc1cc(C)cc(N(C(=O)CNC(=O)c2ccco2)C(C(=O)NC2CCCC2)c2cccnc2)c1 (stereo unspecified)	none
Cc1ccc(C)c(/C=C/C(=O)c2ccccc(=O)c2O)c1	JMJD2E inh 22µM
Cc1ccc(C(=O)NC(=S)NNC(=O)c2ccccc2O)cc1	Six1-Eya2 blk -88 (no result: JMJD2E inh)
CN1/C(=C\C(=S)NC(=O)c2ccc([N+](=O)[O-])cc2)C(C)(C)c2ccccc21	CtBP-E1A inh inconclusive, Six1-Eya2 blk inconclusive
CC(C)OC(=O)C(C(=O)C(F)(F)F)c1cc(NS(=O)(=O)c2ccc3ccccc3c2)c2ccccc2c1O (stereo unspecified)	JMJD2E inh inconclusive, CtBP-E1A inh -68.1, Six1-Eya2 blk inconclusive
Cc1n[nH]c(C)c1Sc1ccccc1N=Cc1cc(Cl)cc([N+](=O)[O-])c1O	hERG WT inh -133
O=C(CCc1ccccc1)NC(c1cccs1)c1cc(Cl)c2cccnc2c1O (stereo unspecified)	none
Nc1ccc(C(=O)NNC(=O)C2COc3ccccc3O2)cc1[N+](=O)[O-] (stereo unspecified)	none (no result: JMJD2E inh)
Cc1cc(C)nc(Nc2nc(C(N)c3ccccc3)cs2)n1 (stereo unspecified)	CtBP-E1A inh -67, Six1-Eya2 blk -69 (no result: JMJD2E inh, hERG WT inh, KCNH2 3.1 inh)
O=C(N1CCOCC1)N(Cc1cccs1)C1CCCC1	KCNH2 3.1 inh -80
COc1ccc(CCNC(=O)CN2C(=O)c3ccccc3S2(=O)=O)cc1	none
O=C(COc1cccnc1[N+](=O)[O-])Nc1c(Cl)cccc1Cl	none (no result: JMJD2E inh)
CC(=O)N/N=C/c1c(C)[nH]n(-c2ccccc2)c1=O	JMJD2E inh inconclusive, CtBP-E1A inh -68, Six1-Eya2 blk -73
COc1c(OC(C)=O)ccc(/C=C/c2ccc3cccc(OC)c3n2)c1[N+](=O)[O-]	none
Nc1nc(N)c2[nH]cnc2n1	CtBP-E1A inh inconclusive, Six1-Eya2 blk inconclusive, KCNH2 3.1 inh -91.9 (no result: JMJD2E inh)
Cc1[nH]n(-c2ccccc2)c(=O)c1/C=N/NC(=O)COc1ccccc1[N+](=O)[O-]	CtBP-E1A inh -88, Six1-Eya2 blk -79
Cc1ccc(S(=O)(=O)N2CCN(CC(=O)N/N=C\c3ccc(O)c(O)c3)CC2)cc1	JMJD2E inh 16µM
Cc1ccc2nc(/C(C#N)=C\c3ccc(N4CCOCC4)o3)[nH]c2c1	Six1-Eya2 blk inconclusive
O=C(CSc1n[nH]c(-c2ccncc2)n1)Nc1ccc(Cl)c(Cl)c1	none (no result: JMJD2E inh)
O=C(COc1ccccc1C(=O)N/N=C\c1ccc(O)c(O)c1)N/N=C/c1ccc(O)c(O)c1	JMJD2E inh 12.6µM, CtBP-E1A inh -76.7, Six1-Eya2 blk -79.2
CC(=O)NCCC(=O)Nc1cc(S(=O)(=O)N2CCOCC2)ccc1Oc1ccc(F)cc1	none (no result: JMJD2E inh)
Brc1ccc([C@H]2CN3CCSC3=N2)cc1	JMJD2E inh 11µM
COc1ccc(/C=C(\NC(=O)c2ccccc2)C(=O)N2CCC(C)CC2)cc1	none (no result: JMJD2E inh)
O=C(COc1cccnc1[N+](=O)[O-])c1ccc(Cl)s1	JMJD2E inh 14µM
O=C(CCc1nnc2ccc(NCc3ccccc3Cl)nn12)NC1CCCC1	none (no result: JMJD2E inh)
CCOc1ncccc1C(=O)OCC(=O)Nc1c(C)cc(C)cc1C	none
O=C(O)C1Nc2c(C(=O)N3CCOCC3)cccc2C2C=CCC12 (stereo unspecified)	JMJD2E inh inconclusive, Six1-Eya2 blk -73.8
COc1ccc(C(CNC(=O)/C=C/c2c(Cl)nc3ccccn23)N(C)C)cc1 (stereo unspecified)	JMJD2E inh inconclusive, KCNH2 3.1 inh -87
CS(=O)(=O)c1ccc(Cl)c(NC(=O)CSc2nc3ccccc3c(=O)n2Cc2ccco2)c1	KCNH2 3.1 inh -98 (no result: JMJD2E inh)
O=C(CN1CCN(S(=O)(=O)c2ccc(F)cc2)CC1)c1ccc(O)c(O)c1	JMJD2E inh 4.5µM
C#CCOCCOCCOCCNc1nc(N2CCN(C(=O)[C@H]([C@@H](C)CC)n3cc([C@@H](N)CO)nn3)CC2)nc(N2CCN(C(=O)[C@H](CCCCN)n3cc([C@@H](N)C(C)CC)nn3)CC2)n1 (stereo partly specified)	none
Cc1ccc(-n2c(SCC(=O)Nc3ccc4cn[nH]c4c3)nnc2-c2ccco2)cc1	KCNH2 3.1 inh -111.6
CC(O)CC(=O)O (stereo unspecified)	none (no result: JMJD2E inh)
COc1cccc(CNC(=O)Nc2cccs2)c1	none
Cc1ccc(/C(C#N)=C\c2ccc(N3CCOCC3)o2)cc1	JMJD2E inh 16µM
CC(C)Cc1cc(CN2CCCC(CO)(Cc3cccc(Cl)c3)C2)[nH]n1 (stereo unspecified)	KCNH2 3.1 inh inconclusive
CCN1CCN(S(=O)(=O)c2ccc(S(=O)(=O)NC3CC3)cc2)CC1	none (no result: JMJD2E inh)
Cc1ccc(Nc2nc(N)nc(CN3CCc4ccccc4C3)n2)cc1	KCNH2 3.1 inh -78.6
CCN(CC)CCOCCOc1ccccc1F	none
O=C(c1ccc(-c2cccc([N+](=O)[O-])c2)o1)N1CCN(c2ccc([N+](=O)[O-])cc2)CC1	hERG WT inh -110.5, KCNH2 3.1 inh -115.6 (no result: JMJD2E inh)
Cc1cccc(-c2ccc3c(c2)C2CC3CCN2Cc2ccc3c(c2)OCO3)c1 (stereo unspecified)	KCNH2 3.1 inh -76.1 (no result: JMJD2E inh)
